# Assay outcomes as filed in PubChem BioAssay.
# GSH fluor: compound fluorescence on glutathione beads, profiling panel, artefact control, biophysical, 488/530 nm, flow cytometry; GSH beads flow cytometry, compound fluorescence 488/530 nm; hits give high values; fluorescence (KMESF) at 10 µM; actives 0.25% (n = 190,000); AID 1776, 2009; in the data active = fluorescence above about 89;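 also: glutathione beads carrying GST-tagged Bcl family fusion proteins plus one bare bead set; values are compound well signal with DMSO vehicle wells as background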
# RGS4-Gao reg: modulators of RGS4 binding to Galphao, primary screen, biochemical, multiplexed bead flow cytometry. actives lie on both sides. actives 0.33% (n = 220,000). binding response (% of control), % at 10 µM. Guanine nucleotide-binding protein G(o) subunit alpha (Homo sapiens), P09471; in the data active = binding response below about 49% or above about 150%; inactive = in between;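 also: fluorescent Galphao activated with aluminum fluoride binding bead-coupled RGS4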
# Target sequence (P09471 whole entry, looked up): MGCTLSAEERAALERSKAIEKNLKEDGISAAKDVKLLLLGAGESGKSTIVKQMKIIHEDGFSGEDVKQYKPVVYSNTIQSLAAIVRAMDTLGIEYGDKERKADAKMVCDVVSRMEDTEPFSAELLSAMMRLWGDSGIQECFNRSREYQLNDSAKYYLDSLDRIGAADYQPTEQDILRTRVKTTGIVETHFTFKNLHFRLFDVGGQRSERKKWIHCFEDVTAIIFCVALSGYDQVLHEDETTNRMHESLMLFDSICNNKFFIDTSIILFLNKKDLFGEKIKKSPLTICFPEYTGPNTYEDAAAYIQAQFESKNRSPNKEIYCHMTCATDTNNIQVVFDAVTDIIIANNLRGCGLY
# Avidin bead fluor: green autofluorescence of compounds with avidin beads – biophysical, 488/530 nm, flow cytometry, artefact control, profiling panel; compound fluorescence 488/530 nm; hits give high values; fluorescence (KMESF) at 10 µM; actives 0.38% (n = 220,000); AID 1775, 2009; in the data active = fluorescence above about 47
# RGS7-Gao reg: RGS7-Galphao binding modulators, primary screen, biochemical, multiplexed bead flow cytometry; AID 1439, 2008; binding response (% of control), % at 10 µM; actives 0.35% (n = 220,000); actives lie on both sides; in the data active = binding response below about 49% or above about 150%; inconclusive = no clear call, values can overlap the other calls; inactive = in between;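 also: fluorescent Galphao held in activated GDP-AlF4 state binding bead-coupled RGS7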
# RGS8-Gao: RGS8-Galphao binding modulators, primary screen, biochemical, multiplexed bead flow cytometry; actives lie on both sides; response (percent of control binding), % at 10 µM; actives 0.34% (n = 220,000); AID 1423, 2008; in the data active = response below about 60% or above about 140%; inactive = in between;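 also: Galphao activated as the GDP aluminium fluoride complex binding bead-coupled RGS8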
# RGS16-Gao: modulators of RGS16 binding to Galphao, primary screen, biochemical, human proteins, multiplexed bead flow cytometry. Regulator of G-protein signaling 16 (Homo sapiens) + Guanine nucleotide-binding protein …. bead-based flow cytometry RGS16-Galphao binding, fluorescence; actives lie on both sides. binding response (% of control), % at 10 µM. actives 0.38% (n = 220,000). AID 1441, 2008; call rule not given here;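 also: Galphao activated by GDP with aluminum fluoride before binding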
# Target sequence (O15492 whole entry, looked up): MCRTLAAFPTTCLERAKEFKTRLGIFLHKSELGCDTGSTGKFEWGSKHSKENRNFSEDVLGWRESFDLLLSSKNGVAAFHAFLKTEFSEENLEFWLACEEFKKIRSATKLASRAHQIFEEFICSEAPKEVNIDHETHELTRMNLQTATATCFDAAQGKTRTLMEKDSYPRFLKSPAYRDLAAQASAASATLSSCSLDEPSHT
# Target sequence (P09471 whole entry, looked up): as the sequence (P09471 whole entry, looked up) above
# * marks the source's active call; other numbers are inactive results; ? = inconclusive; · = no result given. Compounds with a hit are over-represented: about 1.2% of the library has one in this group of screens.
SMILES,GSH fluor,RGS4-Gao reg,Avidin bead fluor,RGS7-Gao reg,RGS8-Gao,RGS16-Gao
CCOC(=O)CCC(=O)NCc1ccc2c(c1)cc(C)n2C,15,126.8,53*,125.2,104.3,178.4
Cc1cc(C(=O)CNCc2ccco2)c(C)n1-c1ccc(F)cc1,248*,105.7,8,107.8,103.1,101.2
C=C(C)C(=O)OC1(C(F)(F)F)Oc2cc(C)ccc2NC1=O (configuration not stated),14,95.8,7,94.5,99.9,100.5
Nc1c(C(=O)C2CC2)sc2nc(-c3ccccc3)cc(C(F)(F)F)c12,126*,90.1,5,91.8,95.2,88.6
O=C(COc1ccccc1)N1CCN(c2ccc([N+](=O)[O-])c(N3CCCCC3)c2)CC1,30,104.9,54*,117.2,101.1,103.1
Cc1ccc(-n2nc3c(SCCN4CCOCC4)nnc(C)c3c2C)cc1,17,97.3,18,99.8,99.2,99.9
O=C1CCCc2ccccc2N1Cc1ccc(Cl)cc1Cl,20,99.2,68*,113.1,99.8,95.4
CC(=O)Nc1ccc2nc(CN3CCN(Cc4ccc(F)cc4)C(CCO)C3)ccc2c1 (configuration not stated),14,103.0,2,108.2,102.6,108.2
CCOc1ccc(-n2c(-c3ccccc3)c[n+]3c2CCC3)cc1,20,96.5,10,?,100.0,99.9
COc1ccc(C2CC(c3ccccc3)=NN2C(=S)Nc2ccccc2)cc1 (configuration not stated),9,104.3,25,109.1,101.6,103.5
COc1ccc(N(C(=O)Cn2nnc3ccccc32)C(C(=O)NCc2ccco2)c2ccc(C)o2)cc1 (configuration not stated),252*,98.6,6,101.9,100.4,84.8
COC(=O)c1cc2c(ccn2-c2ccc(F)cc2)n1C(C)C,10,108.7,52*,110.7,103.6,102.4
COc1ccc(CC(=O)N2CCc3cc(OC)c(OC)cc3C2O)cc1OC (configuration not stated),·,106.7,10,?,101.9,102.7
Cc1cc(C(F)F)nn1CC(=O)NC1C(=O)N2C(C(=O)O)=C(CSc3nnnn3C)CSC12 (configuration not stated),64,112.8,58*,131.7,96.7,100.7
OC(CN1CCCCC1)Cn1c(C(F)(F)F)nc2ccccc21 (configuration not stated),17,98.5,40,98.5,102.7,99.6
O=c1[nH]c2ccc(NC(=S)Nc3ccc(F)cc3)cc2[nH]1,·,107.3,7,?,106.3,101.6
COc1cc(N2CCCC2)c(OC)cc1/C=c1/sc2nc3ccccc3n2c1=O,61,139.9,63*,137.8,105.1,165.4
CC(CN1CCCCC1)C(=O)NNC(=O)C12CC3CC(CC(C3)C1)C2 (configuration not stated),21,103.2,24,104.8,102.0,102.7
CCC(Sc1ccc(C(=O)O)cc1)C(=O)O (configuration not stated),21,102.1,50*,106.0,101.1,100.4
CCCCOc1ccc(C2CCC(C(C)=O)C(C)C2)cc1 (configuration not stated),·,106.9,8,?,106.3,111.3
O=C(CN1C(=O)c2ccccc2C1=O)N1CCN=C1c1ccccc1,·,111.8,8,?,103.8,106.4
OC(c1ccccn1)(c1ccccn1)c1ccccn1,11,112.0,5,107.0,123.9,158.2
COc1cc(-c2nc3oc4ccccc4c(=O)c3c(=O)n2Cc2ccco2)cc(OC)c1OC,21,103.5,49*,138.1,91.0,98.0
CC1=NN(S(=O)(=O)c2ccc(Cl)cc2Cl)C(=O)c2ccccc2O1,·,101.5,8,?,98.4,102.1
CC(C(=O)OCc1nnc(-c2ccccc2)o1)N1C(=O)c2ccccc2C1=O (configuration not stated),263*,110.5,7,111.9,106.8,118.9
SMILES,GSH fluor,RGS4-Gao reg,Avidin bead fluor,RGS7-Gao reg,RGS8-Gao,RGS16-Gao
CC(=O)N1CCC(N(CCN2CCOCC2)C(=S)Nc2ccc(C)cc2C)CC1,13,95.0,10,99.1,98.9,96.1
CCCCOc1ccc(C2=NNC(=O)CC2)cc1,13,100.0,11,99.7,98.3,103.2
CCOC(=O)N1CCC(NC(=O)c2cnc3n(c2=O)CCS3)CC1,18,-14.5*,-2,-21.1*,2.7*,-12.8*
CCCCn1c(SCC(=O)c2cc(OC)ccc2OC)nc2cc(S(N)(=O)=O)ccc21,260*,105.1,7,108.7,100.1,105.5
Cc1[nH]cnc1CSCCN,6,89.1,6,90.2,91.5,93.0
CN1CCC(N(C)C(=O)c2sc3cc(F)ccc3c2Cl)CC1,14,130.7,136*,?,95.0,103.8
O=C(CN1CCN(c2ccccn2)CC1)Nc1ccc(OCc2ccccc2)cc1,21,105.3,63*,119.6,101.5,109.9
Cc1cc(C)cc(OCC(=O)NNC(=O)CCC(=O)NCc2ccccc2)c1,152*,98.5,3,99.4,97.6,94.3
CCn1c(SCC(=O)N2CCN(c3ccccc3)CC2)nnc1-c1ccncc1,148*,98.2,4,101.2,98.7,95.4
C/C(=N\NC(=O)c1c(Br)cnn1C)c1ccc(NC(=O)c2ccc(F)cc2)cc1,19,88.5,12,85.7,92.1,87.9
CSCC[C@H](NC(=O)Nc1cccc(Br)c1)C(=O)O,·,95.9,12,?,100.0,95.9
CC1CCN(C(c2ccc(N(C)C)cc2)c2nnnn2Cc2ccc(F)cc2)CC1 (configuration not stated),251*,102.8,7,98.9,106.0,102.0
CCCCNC(=O)c1cnc2n(c1=O)CCS2,23,101.9,29,103.0,101.4,98.9
CCOc1ccccc1N1CC(C(=O)Nc2cccc(S(=O)(=O)N3CCCCC3)c2)CC1=O (configuration not stated),13,111.6,54*,?,99.7,102.6
CC(C)CC(NC(N)=O)C(=O)Nc1ccc(Oc2ccccc2)cc1 (configuration not stated),20,100.7,5,93.3,99.6,101.7
CC(=O)c1ccc(S(=O)(=O)N2Cc3ccccc3CC2C(=O)O)cc1 (configuration not stated),·,104.0,3,?,103.7,101.8
NCCSc1c(-c2ccccc2)[nH]c2ccccc12,17,5.5*,-1,-8.4*,12.5*,-3.3*
Cc1cc(C)n(-c2nc(NCC(C)O)c3c4c(sc3n2)CCCC4)n1 (configuration not stated),24,100.7,47*,99.6,103.3,99.8
CN(C)S(=O)(=O)c1ccc(C(=O)OCCn2cnc3c2c(=O)n(C)c(=O)n3C)cc1,13,97.5,13,96.7,96.9,98.4
Cc1ccc(-c2nnn(CC(=O)Nc3nnc(C(C)C)s3)n2)cc1,15,105.0,12,103.8,104.3,105.2
CCOc1ccc(C(CCc2ccccc2)NC(=O)c2ccccc2OC)cc1OCC (configuration not stated),21,106.1,51*,111.0,102.5,108.0
